# Test results taken from PubChem BioAssay.
# Unmarked numbers belong to inactive results. Where a call stands in place of a potency, no number is given. For some assays here: Potency and affinity values are given separately. Calls of active or inactive are those of the source. Unless noted, the rule behind the calls is not given here.
# Experiments:
# [1] = antimalarial activity against Dd2 strain (AID 2302;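 active = growth inhibition above 50% at the single 2 µM test dose, taken to imply half-maximal potency below 2 µM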); conditions: P. falciparum Dd2 in RBCs, LDH growth readout, 72 h; at 2 µM; active compounds read high
# [2] = human hepatoma cell viability loss – ATP luminescence, cytotoxicity control for P. falciparum antimalarial project, primary screen (AID 2303;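 active = inhibition above 50%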); conditions: HepG2 viability, 24-48 h, at 10 µM, active compounds read high
# [3] = biological target: L-lactate dehydrogenase (Plasmodium falciparum (isolate CDC / Honduras)) (UniProt Q27743); assay: PfLDH activity inhibition – cell lysate, 3D7 strain, counter-screen for P. falciparum growth inhibition project (AID 2304); conditions: P. falciparum 3D7 crude extract, LDH APAD/NBT absorbance; at 2 µM; active compounds read high
# [4] = inhibition of 3D7 malaria parasite growth – strain 3D7 (AID 2306); conditions: P. falciparum 3D7 erythrocytic growth, LDH absorbance, 72 h; at 2 µM; active compounds read high
# [5] = biological target: Calcium-dependent protein kinase 1 (Plasmodium falciparum (isolate 3D7)) (UniProt P62344); assay: PfCDPK1 kinase inhibitors, biochemical, TCAMS library (AID 1159585; cut-off not given, nearly all actives have IC50 up to about 0.98 µM;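 note: inhibitors leave more ATP so luminescence rises with inhibition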); conditions: recombinant PfCDPK1, Kinase-Glo ATP depletion luminescence
# [6] = biological target: Plasmodium falciparum protein kinase 6 (PK6, PF3D7_1337100) (UniProt Q8IDW1); assay: PfPK6 kinase inhibitors, biochemical, TCAMS library (AID 1159586); conditions: recombinant PfPK6, Kinase-Glo ATP depletion luminescence
# [7] = biological target: Protein kinase 7 (PK7), Plasmodium falciparum 3D7 (PF3D7_0213400) (UniProt Q7YTF7); assay: inhibition of Plasmodium PK7 catalytic activity – biochemical, TCAMS antimalarial set, Kinase-Glo luminescence (AID 1159587); conditions: recombinant PfPK7, Kinase-Glo ATP depletion luminescence
# [8] = biological target: Calcium-dependent protein kinase 4 (Plasmodium falciparum (isolate 3D7)) (UniProt Q8IBS5); assay: PfCDPK4 kinase inhibitors, biochemical, TCAMS library (AID 1159588; cut-off not given, nearly all actives have IC50 up to about 0.91 µM); conditions: recombinant PfCDPK4, Kinase-Glo ATP depletion luminescence
# Sequence of Calcium-dependent protein kinase 4 (Plasmodium falciparum (isolate 3D7)) (Q8IBS5 whole entry, looked up): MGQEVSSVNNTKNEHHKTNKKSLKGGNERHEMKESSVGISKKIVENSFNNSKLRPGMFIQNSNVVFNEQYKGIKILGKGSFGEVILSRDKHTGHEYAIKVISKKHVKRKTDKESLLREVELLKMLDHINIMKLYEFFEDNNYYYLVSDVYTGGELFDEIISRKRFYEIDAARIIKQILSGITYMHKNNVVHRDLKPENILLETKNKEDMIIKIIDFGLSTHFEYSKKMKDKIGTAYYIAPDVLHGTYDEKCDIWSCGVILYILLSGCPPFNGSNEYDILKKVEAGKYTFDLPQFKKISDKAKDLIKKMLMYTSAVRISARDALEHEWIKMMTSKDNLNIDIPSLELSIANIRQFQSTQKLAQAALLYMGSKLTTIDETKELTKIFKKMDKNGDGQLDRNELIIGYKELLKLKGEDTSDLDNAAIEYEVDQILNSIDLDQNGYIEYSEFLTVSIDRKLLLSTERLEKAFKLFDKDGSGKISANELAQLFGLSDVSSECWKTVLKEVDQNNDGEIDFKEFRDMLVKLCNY
# Sequence of Calcium-dependent protein kinase 1 (Plasmodium falciparum (isolate 3D7)) (P62344 whole entry, looked up): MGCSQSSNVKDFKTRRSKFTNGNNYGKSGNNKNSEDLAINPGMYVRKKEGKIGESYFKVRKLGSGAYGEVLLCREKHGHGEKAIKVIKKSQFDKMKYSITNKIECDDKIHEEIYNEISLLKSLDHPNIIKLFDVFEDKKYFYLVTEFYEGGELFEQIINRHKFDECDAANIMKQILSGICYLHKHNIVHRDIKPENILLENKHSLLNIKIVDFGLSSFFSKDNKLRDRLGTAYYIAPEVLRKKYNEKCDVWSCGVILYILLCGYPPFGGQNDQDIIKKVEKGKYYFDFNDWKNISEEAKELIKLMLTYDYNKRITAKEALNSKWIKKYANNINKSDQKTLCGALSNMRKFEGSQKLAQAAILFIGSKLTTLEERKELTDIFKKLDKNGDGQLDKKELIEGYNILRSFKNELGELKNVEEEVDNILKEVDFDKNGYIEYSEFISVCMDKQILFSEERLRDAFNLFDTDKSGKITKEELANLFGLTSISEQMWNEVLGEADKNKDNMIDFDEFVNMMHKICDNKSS
# Sequence of Protein kinase 7 (PK7), Plasmodium falciparum 3D7 (PF3D7_0213400) (Q7YTF7 1-343): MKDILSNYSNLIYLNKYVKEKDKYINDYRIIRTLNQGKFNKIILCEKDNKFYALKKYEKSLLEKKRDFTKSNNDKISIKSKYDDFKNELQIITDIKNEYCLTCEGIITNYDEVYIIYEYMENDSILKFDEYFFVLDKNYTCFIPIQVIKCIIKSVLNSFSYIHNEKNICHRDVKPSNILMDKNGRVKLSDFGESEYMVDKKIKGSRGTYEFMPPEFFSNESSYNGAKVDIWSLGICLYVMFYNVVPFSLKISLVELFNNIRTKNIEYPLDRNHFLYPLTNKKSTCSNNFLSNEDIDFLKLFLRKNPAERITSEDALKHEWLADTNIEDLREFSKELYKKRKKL
# Sequence of L-lactate dehydrogenase (Plasmodium falciparum (isolate CDC / Honduras)) (Q27743 whole entry, looked up): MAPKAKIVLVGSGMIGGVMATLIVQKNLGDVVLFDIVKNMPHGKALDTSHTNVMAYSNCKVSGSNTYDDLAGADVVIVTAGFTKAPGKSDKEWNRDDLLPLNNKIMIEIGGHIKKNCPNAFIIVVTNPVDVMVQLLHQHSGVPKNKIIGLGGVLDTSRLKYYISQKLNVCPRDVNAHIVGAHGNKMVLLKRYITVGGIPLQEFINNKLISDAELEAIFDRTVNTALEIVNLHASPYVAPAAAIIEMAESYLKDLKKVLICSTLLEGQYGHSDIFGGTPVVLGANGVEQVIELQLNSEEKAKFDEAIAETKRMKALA
# Sequence of Plasmodium falciparum protein kinase 6 (PK6, PF3D7_1337100) (Q8IDW1 1-305): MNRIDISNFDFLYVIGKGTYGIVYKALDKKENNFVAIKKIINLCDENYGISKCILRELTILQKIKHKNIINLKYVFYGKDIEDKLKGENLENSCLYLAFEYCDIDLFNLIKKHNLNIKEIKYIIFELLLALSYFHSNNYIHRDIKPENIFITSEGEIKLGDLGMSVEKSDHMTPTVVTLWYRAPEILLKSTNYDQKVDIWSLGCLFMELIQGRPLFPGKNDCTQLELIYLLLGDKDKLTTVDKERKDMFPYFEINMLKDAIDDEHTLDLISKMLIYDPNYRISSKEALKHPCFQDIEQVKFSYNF
SMILES,growth inhibition [1],inhibition [2],inhibition [3] [%],growth inhibition [4],outcome [5],outcome [6],outcome [7],outcome [8]
CCCCC1=CC2C(=O)C(C(=O)OC)=CN=C2C=C1OCc1ccccc1 (stereo not given),98% (active),7%,2,99% (active),inactive,inactive,inactive,inactive
COc1ccc(CCn2c(=N)c(C(=O)NC3CCCC3)cc3c(=O)n4ccccc4nc32)cc1,34%,11%,1,99% (active),inactive,inactive,inactive,inactive
CCOC(=O)c1ccc(NC(=O)Nc2ccc(-c3cccc(-c4nc5ccccc5[nH]4)c3)cc2)cc1,99% (active),94% (active),-4,101% (active),inactive,inactive,inactive,inactive
O=C(NCC1CCN(CC2CCCCC2)C1)c1cc(-c2cccc(C(F)(F)F)c2)cs1 (stereo not given),21%,47%,-3,96% (active),inactive,inactive,inactive,inactive
CN(C)c1ccc(-c2ccc(C(=O)NC3CCN(Cc4ccccc4)CC3)s2)cc1,10%,20%,-3,92% (active),inactive,inactive,inactive,inactive
COc1ccc(CNCc2ccc(-c3ccc(-c4nc5ccc(F)cc5[nH]4)cc3)cc2)cc1,83% (active),70% (active),5,99% (active),inactive,inactive,inactive,inactive
Cc1ccc(C(=O)Nc2ccc(Cl)c(N3CCN(CCc4ccccc4)CC3)c2)cc1,14%,17%,-7,90% (active),inactive,inactive,inactive,inactive
COc1cc2nc(NCCc3ccccc3)nc(NCCCc3ccccc3)c2cc1OC,101% (active),21%,2,101% (active),inactive,inactive,inactive,inactive
Cc1nnsc1C(=O)Nc1ccc(-c2ccc(-c3nc4c(C)cccc4[nH]3)s2)cc1,61% (active),63% (active),2,100% (active),inactive,inactive,inactive,inactive
CC(=O)Nc1ccc(OCCN(CC(C)C)c2ccc(C(F)(F)F)c(C#N)c2)c(Cl)c1,95% (active),13%,2,96% (active),inactive,inactive,inactive,inactive
O=C(COc1ccc(F)cc1)NC1CCN(c2ccnc3cc(Cl)ccc23)C1 (stereo not given),100% (active),24%,-1,102% (active),inactive,inactive,inactive,inactive
Cc1cc(N2Cc3ccccc3C2)nc(Nc2ccc(S(=O)(=O)N3CCOCC3)cc2)n1,85% (active),13%,0,101% (active),inactive,inactive,inactive,inactive
Nc1nc(N)c2cc(NS(=O)(=O)c3ccc(-c4ccccc4)cc3)ccc2n1,54% (active),7%,-3,102% (active),inactive,inactive,inactive,inactive
O=C(/C=C/c1ccccc1Cl)Nc1ccc(Br)c(OCCN2CCN(CCN3CCOCC3)CC2)c1,91% (active),22%,-3,98% (active),inactive,inactive,inactive,inactive
C=CC[C@@H](C(=O)OCC)[C@@H]1[C@@H](N(CC=C)C(=O)OC(C)(C)C)CCN1C(=O)OCc1ccccc1,68% (active),2%,4,92% (active),inactive,inactive,inactive,inactive
O=c1c2sc(-c3ccc(Cl)cc3)cc2ncn1Cc1ccc(OCCN2CCCC2)c2ccccc12,81% (active),38%,1,100% (active),inactive,inactive,inactive,inactive
CC(C)CNCc1ccc(-c2ccc(CN(CCCN3CCN(C)CC3)C(=O)/C=C/c3ccccc3)cc2)cc1,93% (active),57% (active),3,99% (active),inactive,inactive,inactive,inactive
O=C(/C=C/c1ccc(Cl)c(Cl)c1)NCCCCCN1CCCC(C(=O)Nc2ccc(Cl)cc2)C1 (stereo not given),-3%,35%,-3,98% (active),inactive,inactive,inactive,inactive
CC(C)C[C@@H](/C=N/N1CCOC1=O)NC(=O)[C@H](CC(C)C)NC(=O)c1ccc(OCCN2CCOCC2)cc1,87% (active),5%,6,92% (active),inactive,inactive,inactive,inactive
Cc1ccc(C2CCN(CCCCNC(=O)c3ccc(-c4ccc(C(F)(F)F)cc4)cc3)CC2)c(O)c1,49%,92% (active),-2,100% (active),inactive,inactive,inactive,inactive

SMILES,growth inhibition [1],inhibition [2],inhibition [3] [%],growth inhibition [4],outcome [5],outcome [6],outcome [7],outcome [8]
COc1cc(CNCCCNc2cc(=O)c3ccccc3[nH]2)c2c(c1)C(C)CN2C(=O)OC(C)(C)C (stereo not given),87% (active),-5%,2,96% (active),inactive,inactive,inactive,inactive
COc1ccc(-c2ccc(NC(=O)c3ccccc3)cc2)cc1CN1CCCN(C)CC1,17%,24%,3,92% (active),inactive,inactive,inactive,inactive
CC(=O)Nc1ccc(CN2CCN(C(c3ccc(F)cc3)c3ccc(F)cc3)CC2)cc1,79% (active),4%,0,93% (active),inactive,inactive,inactive,inactive
CCN(CC)C(=O)C1CCN(C(C(=O)N2CCN(CC(=O)N3CCCC3)CC2)c2cc3ccccc3o2)CC1 (stereo not given),4%,-11%,-7,98% (active),inactive,inactive,inactive,inactive
Cc1cc(N[C@@H](Cc2ccccc2)C(=O)NCc2cccs2)nc(NCCOc2ccccc2)n1,31%,2%,-3,93% (active),inactive,inactive,inactive,inactive
COc1ccc2nccc([C@H](O)CN3CCC(NCc4ccc5c(c4C)OCCO5)CC3)c2n1,6%,26%,4,94% (active),inactive,inactive,inactive,inactive
Cc1cccc2[nH]c(=O)c([N+](=O)[O-])c(O)c12,-2%,-2%,-2,95% (active),inactive,inactive,inactive,inactive
COc1ccc2nccc([C@@H](O)CN3CC[C@H](NCc4nc5c(cc4F)SCC(=O)N5)[C@H](F)C3)c2c1,49%,9%,-4,95% (active),inactive,inactive,inactive,inactive
CCOc1ccc(-c2noc(-c3c[nH]c4ccccc4c3=O)n2)cc1,93% (active),-7%,-3,99% (active),inactive,inactive,inactive,inactive
COc1cc2nc(N3CCC(CNC(=O)c4ccc(-c5ccc(-c6noc(C)n6)cc5C)cc4)CC3)nc(N)c2cc1OC,99% (active),99% (active),-4,100% (active),inactive,inactive,inactive,inactive
CCN(CCCN1CCCCC1)c1cc(C)nc(Nc2cc(C(F)(F)F)ccc2C)n1,41%,35%,-2,96% (active),inactive,inactive,inactive,inactive
Cc1nnsc1C(=O)Nc1ccc(-c2ccc(-c3nc4ccccc4[nH]3)s2)cc1,38%,49%,4,92% (active),inactive,inactive,inactive,inactive
CSc1ccc(CN2CCC(NC(=O)c3ccc(-c4cccc(Cl)c4)s3)CC2)cc1,19%,75% (active),-2,86% (active),inactive,inactive,inactive,inactive
O=C(NCCCCCN1CCC(c2c[nH]c3ccccc23)CC1)Nc1ccc(Br)cc1,-4%,24%,1,91% (active),inactive,inactive,inactive,inactive
Nc1c(-c2ccc(C(=O)NCCNCc3ccccc3)cc2)cnn1-c1ccc(C(F)(F)F)cc1,2%,23%,1,85% (active),inactive,inactive,inactive,inactive
CCOC(=O)c1cn(CC)c2cc(O[C@@H]3CCN(C(=O)OC(C)(C)C)C3)ccc2c1=O,94% (active),13%,-8,97% (active),inactive,inactive,inactive,inactive
Cc1ccc(Oc2ccc(CNc3nc(Nc4cccc(F)c4)nc(Nc4cccc(F)c4)n3)cc2)cc1,-2%,-5%,-2,86% (active),inactive,inactive,inactive,inactive
COc1cc(/C=C/C(=O)NC2CCC(N3CCC(c4ccccc4C)CC3)CC2)cc(OC)c1 (stereo not given),11%,51% (active),-4,89% (active),inactive,inactive,inactive,inactive
COCCn1c(Sc2ccc(C#N)c([N+](=O)[O-])c2)nnc1-c1ccc(N(C)C)cc1,66% (active),2%,-6,89% (active),inactive,inactive,inactive,inactive
COc1cccc2sc(N3CCN(C(=O)c4ccc([N+](=O)[O-])o4)CC3)nc12,67% (active),-17%,1,95% (active),inactive,inactive,inactive,inactive
